# Bioassay records: PubChem, National Center for Advancing Translational Sciences (NCATS)
# MARV entry inh = blocks Marburg virus binding to or entry into cells | Marburg virus pseudotyped entry inhibition, cell reporter | Potency, µM (series often up to 37.8 µM), without a hit: at the top dose activity change, negative = inhibition, actives largely listed as inhibitors | 300,000 tested, 1.8% active; calls by dose curve; tested in HEK293 cells; note: potency is the fitted concentration of half-maximal effect
# HCMV inh = human cytomegalovirus inhibition; HFF cells, HCMV-luciferase reporter, 72 h; hits give low values; activity change, negative = inhibition, % at 57.5 µM; 410,000 tested, 4.5% active; in the data active = activity change below about -60%; inconclusive = no clear call, values can overlap the other calls; inactive = above about -39%
#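 Screen run at 2 compound doses on HFFs infected with reporter HCMV, MOI 1 PFU/cell. Luciferase activity from cell lysates at 72 h post infection gave inhibition relative to buffer-only and Salinomycin wells.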
# Vaccinia Venus = vaccinia inhibition (Venus reporter). Potency, µM (top dose mostly 36.5 µM), without a hit: at the highest dose activity change, negative = inhibition, hits mostly inhibitors. Vaccinia virus Venus reporter expression, fluorescence. 330,000 tested, 0.46% active; calls by dose curve; tested in A549 cells; note: potency is the fitted concentration of half-maximal effect; nearly all actives have a fitted effect of over 30% in size
# LASV entry inh = blocks Lassa virus binding to or entry into cells | AID 540256 | 300,000 tested, 1.2% active | Potency, µM (highest dose often 37.9 µM), for inactives: top-dose activity change, negative = inhibition, most hits filed as inhibitors | Lassa virus pseudotype entry inhibition, cell reporter; calls by dose curve; tested in HEK293 cells; note: potency is the fitted concentration of half-maximal effect; nearly all actives have a fitted effect of over 50% in size
# FMDV antiviral = blocks foot and mouth disease virus; FMDV antiviral cell-based qHTS; 410,000 tested, 1.2% active; AID 1159524; Potency, µM (doses to about 57.9 µM), for the others: at the top dose activity change, negative = inhibition, most hits filed as inhibitors; calls by dose curve; tested in HEK293T cells; note: read-out not given here; potency is the fitted concentration of half-maximal effect; nearly all actives have a fitted effect of over 45% in size
# Vaccinia mCherry = vaccinia inhibition (mCherry reporter). Vaccinia virus mCherry reporter infection, fluorescence. Potency, µM (highest dose often 36.5 µM), for the others: at the highest dose activity change, negative = inhibition, usual class: inhibitors. 310,000 tested, 0.63% active. AID 720579; calls by dose curve; tested in A549 cells; note: potency is the fitted concentration of half-maximal effect; nearly all actives have a fitted effect of over 35% in size
# Numbers without * were called inactive; i = inactive; ? = inconclusive; · = not tested or not shown; ! = a repeat was not active; [ ] = remark or other dose. Hits are enriched below; roughly 6.5% of the tested compounds scored in any of these assays. % is set by controls: 0 for no effect and ±100 for the full control effect.
SMILES,MARV entry inh,HCMV inh,Vaccinia Venus,LASV entry inh,FMDV antiviral,Vaccinia mCherry
CC(C)(CO)C(O)C(=O)NCCCO (stereo unspecified),·,?,-11%,·,?,i
CC(C)(C)n1ncc(Oc2ccccc2[N+](=O)[O-])c(Cl)c1=O,-25%,-28,-14%,-11%,-25%,-4%
Fc1ccc(Nc2c3c(nc4ccccc24)CCC3)cc1,?,-64*,-23%,?,-26%,-28%
COc1cc2c(cc1NC(=O)CN(C)Cc1nc3ccccc3c(=O)[nH]1)oc1ccccc12,23µM*,-14,·,?,2%,·
Cc1ccc2nc(N(CCCN(C)C)C(=O)c3ccc(S(=O)(=O)N(C)C)cc3)sc2c1,?,32,-1%,12%,0%,i
O=C1CCCN1c1ccc(S(=O)(=O)Nc2ccc3c(c2)OCCO3)cc1,?,-81*,?,?,·,?
CCc1nc(CNC(=O)C2CCC(=O)N(CCc3ccc(OC)cc3)C2)cs1 (stereo unspecified),?,10,-2%,15%,-12%,-13%
Cc1cccc(NC(=O)NCc2ccc3[nH]c(C)cc3c2)c1,·,6,-11%,·,30%,i
COc1ccc(N2CCN(C(=O)CSc3nnc4n3C(C)(C)Cc3ccccc3-4)CC2)cc1,-19%,-64*,·,-24%,20µM*,·
COc1cc(CN2CCc3ccccc3C2)ccc1O,·,-100*,·,·,32µM*,·
Cc1c(Cl)cccc1Nc1n[nH]c(=S)s1,8%,-66*,-9%,14%[46.1 µM],-3%,-4%
Cc1ccc2c(c1)C1CN(C)CCC1N2C(=O)CCCN1C(=O)c2cccc3cccc(c23)C1=O (stereo unspecified),7.9µM*,-33,-4%,7%,-3%,27%
COc1ccc(Cc2c(C)nc(N)nc2Cl)cc1,·,-3,·,·,?,·
COc1ccc(CCNC(=O)CCc2c(C)c3cc4c(C)c(C)oc4cc3oc2=O)cc1,?,-16,?,3%[46.1 µM],4%,-7%
CN(C)S(=O)(=O)c1cccc(NC(=O)c2cc(-c3cccs3)nn2-c2cccc(Cl)c2)c1,?,-106*,-28%,?,-14%,-19%
CC(C)(C)N1CC(C(=O)Nc2ccc(C(N)=O)cc2)CC1=O (stereo unspecified),·,11,-9%,·,-19%,-11%
Cc1ccc(C[n+]2ccccc2)cc1,·,-2,-26%,·,-21%,i
Cc1cccc(N=c2oc3cc(O)ccc3cc2C(N)=O)c1,?,-61*,?,-12%,4%,-22%
S=c1nc[nH]c2c1sc1nc(-c3ccccc3)c3c(c12)CCCC3,·,?,?,·,-29%,14µM*
COC[C@@H](OC(C)=O)[C@H]1OCc2ccccc2[C@@H]1C=Cc1ccccc1,14%[14.2 µM],·,·,·,·,·
Cc1ccc2nc(-c3ccc(Cl)c(NC(=O)c4ccc5c(c4)OCCO5)c3)oc2c1,?,8,21%,?,61%,-3%
CC(C)(C)c1ccc(CSc2cnn(C(C)(C)C)c(=O)c2Cl)cc1,·,-78*,?,·,?,-17%
CCOC(=O)N1CCc2c(sc(NCc3cccs3)c2C(=O)Nc2cc(OC)ccc2OC)C1,·,-14,-15%,-6%[46.1 µM],29%,-2%
O=C(O)c1ccc(-c2sc(Nc3ccccc3)n[n+]2-c2ccccc2)cc1,·,68,-14%,·,-3%,i
CCOC(=O)COc1ccc([N+](=O)[O-])cc1-c1ccnc2cc(-c3ccc(C)cc3)nn12,-11%[46.1 µM],19,0%,0%[46.1 µM],-19%,-5%
SMILES,MARV entry inh,HCMV inh,Vaccinia Venus,LASV entry inh,FMDV antiviral,Vaccinia mCherry
Cc1ccc(NS(=O)(=O)c2ccc(-c3cnc(C4CC4)o3)cc2)cc1,·,-29,·,·,14%,·
Cc1ccc(Cl)cc1N1CCN(C(=O)Cn2ncn3cccc3c2=O)CC1,·,-76*,-7%,·,?,-3%
CCOC(=O)N1CCc2c(sc3c2C(=O)NC(c2ccc(N(C)C)cc2)N3)C1 (stereo unspecified),?,-14,-18%[7.34 µM],?,0%,-22%[7.34 µM]
CCCC(O)(c1ccc(Cl)cc1)C(CN1CCOCC1)c1ccccc1 (stereo unspecified),·,-28,-18%,·,-27%,-4%
O=C(CNc1ccc(Br)cc1)NC(=O)NC1CCCCC1,9%,-19,-17%,-14%,13%,i
CC1CCOC(=O)C=CC=CC(=O)OC2CC3OC4C5OC5(C)C(O)CC4(COC(=O)C1O)C2(C)C31CO1 (stereo unspecified),?,-98*,·,·,·,·
Cc1oc(-c2ccccc2Cl)nc1CN1CCCN(C(=O)c2ccco2)CC1,·,-31,-4%,·,-10%,-27%
Cc1ccccc1Oc1nc2ccccn2c(=O)c1/C=C(\C#N)C(=O)Nc1c(C)n(C)n(-c2ccccc2)c1=O,4%,38,-13%,-14%,22µM*,i
Cc1cc(NC(=O)CCN2CCC(C)CC2)ccc1Br,·,30,·,·,-3%,·
CC1=CC(C)(C)Nc2ccc(OC(=O)C(Cc3ccccc3)N3C(=O)c4ccccc4C3=O)cc21 (stereo unspecified),14%[46.1 µM],?,-1%,5µM*,0%,·
c1ccc(-c2nc(N3CCCCCC3)c3ccccc3n2)nc1,?,-99*,5µM*,4µM*,25µM*,·
CCOC(=O)N1C/C(=C\c2ccccc2)C(=O)/C(=C/c2ccccc2)C1,·,-101*,?,·,20µM*,?
CCCC[C@H](CN[C@@H](CNC)[C@H](C)CC)NCCC12CCC(CC1)C2,·,-97*,22µM*,·,-2%,22µM*
Cc1cccc(CSc2nc3ccccc3c(=O)n2C)c1,·,-76*,·,·,?,·
CCOc1cc(/C=N/n2nnnc2N)ccc1OCc1c(C)no[n+]1[O-],-7%,-20,?,0%,?,?
Cc1ccc(NC(=O)N(Cc2c[nH]c3ccccc23)C2CCCCCC2)cc1C,?,-4,10%,2.5µM*,19%,?
NC1=NC(=O)/C(=C/c2ccc(Br)cc2)S1,·,-20,·,·,7%,·
CC(=O)c1c2c(cc3ccc(Cl)cc13)CCC2,·,-14,·,·,·,·
O=C(CSc1nnc(-c2ccccc2Cl)o1)N1CCOCC1,22%[46.1 µM],143,-8%,19%[46.1 µM],45%,-15%
CC(C)C[C@H](CO)N(Cc1ccccc1)S(=O)(=O)N(Cc1ccccc1)[C@@H](CO)CC(C)C,·,?,?,·,?,14µM*!
O=C(C1CCC(Cn2c(=O)c3sccc3n(Cc3cccc(F)c3)c2=O)CC1)N1CCCCC1 (stereo unspecified),·,?,-25%,-11%[46.1 µM],?,-28%
